The values below come from PubChem BioAssay (EPA / NIEHS).

Results filed as inconclusive are left out. The source made the active and inactive calls. Rule for the calls: active = hit-call score of the fitted dose curve at least 0.9, where 1 is the maximum; inconclusive = response in the unintended direction; inactive = score below 0.9.

As usually defined, the AC50 is the concentration giving half of the maximal activity seen.

Assay [1] addresses Serine/threonine-protein phosphatase PP1-alpha catalytic subunit (Homo sapiens) (UniProt P62136). As to the kind of experiment: NVS_ENZ_hPPP1CA: NovaScreen (NVS) Enzymatic Assay for human Protein Phosphatase 1 Aatalytic subunit Alpha (PPP1CA) (AID 2283200). In a few lines: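 Recombinant enzyme activity read by fluorescence with electrophoretic mobility shift separating substrate from product, 1.33 h after dosing; loss of signal vs DMSO baseline. Primary screen in duplicate at 25 uM; actives retested in concentration-response up to 50 uM.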

In assay [2] the target is human Phosphoinositide 3-kinase alpha (PI3Ka), PIK3CA (gene 5290) (UniProt P42336). The experiment in a line: NVS_ENZ_hPI3Ka: NovaScreen (NVS) Enzymatic Assay for human Phosphoinositide 3-kinase alpha (PI3Ka) (AID 2283196). The gist of the method:
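Recombinant human PI3Kα with fluorescent substrate, 1 h, product separated by electrophoretic mobility shift; 25 uM duplicate screen, hits (e.g., 30% inhibition) retested singly up to 50 uM; loss of signal vs DMSO.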

In assay [3] the target is human Phosphodiesterase 5 (PDE5), PDE5A (gene 8654) (UniProt O76074). The experiment in a line: NVS_ENZ_hPDE5: NovaScreen (NVS) Enzymatic Assay for human Phosphodiesterase 5 (PDE5) (AID 2283194). The gist of the method:
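Recombinant human PDE5 with specific substrate, read 1 h after dosing by fluorescence with electrophoretic mobility-shift separation of substrate and product. Initial single-concentration duplicate screen at 25 uM, actives followed in concentration series; loss of activity versus DMSO.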

The target of assay [4] is Tyrosine-protein phosphatase non-receptor type 11 (Homo sapiens) (UniProt Q06124). As to the kind of experiment: NVS_ENZ_hPTPN11: NovaScreen (NVS) Enzymatic Assay for human Protein Tyrosine Phosphatase Non-receptor Type 11 (PTPN11) (AID 2283202). In a few lines: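 Recombinant human PTPN11 activity on a fluorescent substrate, with substrate/product separated by electrophoretic mobility shift; read 0.5 h after dosing, loss of signal vs DMSO. Duplicate 25 uM screen, then concentration-response up to 50 uM.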
Chain of Tyrosine-protein phosphatase non-receptor type 11 (Homo sapiens) (Q06124 whole entry, looked up): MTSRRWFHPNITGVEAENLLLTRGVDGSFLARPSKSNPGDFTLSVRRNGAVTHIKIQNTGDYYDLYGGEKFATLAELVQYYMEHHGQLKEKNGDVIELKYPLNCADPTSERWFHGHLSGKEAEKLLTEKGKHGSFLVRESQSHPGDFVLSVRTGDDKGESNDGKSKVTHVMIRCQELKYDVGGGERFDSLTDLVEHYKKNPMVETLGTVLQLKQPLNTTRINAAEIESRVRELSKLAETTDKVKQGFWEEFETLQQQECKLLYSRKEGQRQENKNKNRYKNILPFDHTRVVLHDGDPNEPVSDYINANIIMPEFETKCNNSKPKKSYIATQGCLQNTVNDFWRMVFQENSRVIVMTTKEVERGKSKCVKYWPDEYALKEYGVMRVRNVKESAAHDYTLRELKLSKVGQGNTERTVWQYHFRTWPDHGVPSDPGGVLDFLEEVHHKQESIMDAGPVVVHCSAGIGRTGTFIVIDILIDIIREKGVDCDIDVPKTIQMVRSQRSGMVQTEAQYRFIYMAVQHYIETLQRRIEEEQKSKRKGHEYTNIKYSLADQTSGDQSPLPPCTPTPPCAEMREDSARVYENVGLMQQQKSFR

The target in assay [5] is Tyrosine-protein phosphatase non-receptor type 12 (Homo sapiens) (UniProt Q05209). The experiment in a line: NVS_ENZ_hPTPN12: NovaScreen (NVS) Enzymatic Assay for human Protein Tyrosine Phosphatase Non-receptor Type 12 (PTPN12) (AID 2283204). The gist of the method:
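Single-concentration duplicates (25 uM) preceded singleton concentration-response up to 50 uM for chemicals passing threshold. Cell-free recombinant PTPN12 activity was read 1.33 h after dosing via fluorescence after mobility-shift separation; loss of signal versus DMSO.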

Assay [6] deals with human Phosphodiesterase 10 (PDE10), PDE10A (gene 10846) (UniProt Q9Y233). The experiment in a line: NVS_ENZ_hPDE10: NovaScreen (NVS) Enzymatic Assay for human Phosphodiesterase 10 (PDE10) (AID 2283195). The gist of the method:
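Recombinant human PDE10 with fluorescent substrate, 1 h, product separated by electrophoretic mobility shift. Loss of enzyme activity fitted against DMSO; initial screen 25 uM in duplicate, actives run to 50 uM maximum.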

For another assay, the target named is PPP2CA (gene 5515) (UniProt P67775). As to the kind of experiment: NVS_ENZ_hPPP2CA: NovaScreen (NVS) Enzymatic Assay for human Protein Phosphatase 2 Aatalytic subunit Alpha (PPP2CA) (AID 2283199). The gist of the method:
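Recombinant human PPP2CA with fluorescent substrate; product separated from substrate by electrophoretic mobility shift, read 1.33 h after dosing. Duplicate single-point at 25 uM, then singleton concentration-response up to 50 uM; loss of signal versus DMSO.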

For assay [7], the target named is Tyrosine-protein phosphatase non-receptor type 13 (Homo sapiens) (UniProt Q12923). The experiment in a line: NVS_ENZ_hPTPN13: NovaScreen (NVS) Enzymatic Assay for human Protein Tyrosine Phosphatase Non-receptor Type 13 (PTPN13) (AID 2283205). The gist of the method: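 Cell-free assay of recombinant human PTPN13 with a fluorescent substrate, product separated by electrophoretic mobility shift and read 0.5 h after dosing. Primary screen at 25 uM in duplicate, then concentration-response up to 50 uM. Loss of signal fitted against DMSO.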
Chain of Tyrosine-protein phosphatase non-receptor type 13 (Homo sapiens) (Q12923 whole entry, looked up): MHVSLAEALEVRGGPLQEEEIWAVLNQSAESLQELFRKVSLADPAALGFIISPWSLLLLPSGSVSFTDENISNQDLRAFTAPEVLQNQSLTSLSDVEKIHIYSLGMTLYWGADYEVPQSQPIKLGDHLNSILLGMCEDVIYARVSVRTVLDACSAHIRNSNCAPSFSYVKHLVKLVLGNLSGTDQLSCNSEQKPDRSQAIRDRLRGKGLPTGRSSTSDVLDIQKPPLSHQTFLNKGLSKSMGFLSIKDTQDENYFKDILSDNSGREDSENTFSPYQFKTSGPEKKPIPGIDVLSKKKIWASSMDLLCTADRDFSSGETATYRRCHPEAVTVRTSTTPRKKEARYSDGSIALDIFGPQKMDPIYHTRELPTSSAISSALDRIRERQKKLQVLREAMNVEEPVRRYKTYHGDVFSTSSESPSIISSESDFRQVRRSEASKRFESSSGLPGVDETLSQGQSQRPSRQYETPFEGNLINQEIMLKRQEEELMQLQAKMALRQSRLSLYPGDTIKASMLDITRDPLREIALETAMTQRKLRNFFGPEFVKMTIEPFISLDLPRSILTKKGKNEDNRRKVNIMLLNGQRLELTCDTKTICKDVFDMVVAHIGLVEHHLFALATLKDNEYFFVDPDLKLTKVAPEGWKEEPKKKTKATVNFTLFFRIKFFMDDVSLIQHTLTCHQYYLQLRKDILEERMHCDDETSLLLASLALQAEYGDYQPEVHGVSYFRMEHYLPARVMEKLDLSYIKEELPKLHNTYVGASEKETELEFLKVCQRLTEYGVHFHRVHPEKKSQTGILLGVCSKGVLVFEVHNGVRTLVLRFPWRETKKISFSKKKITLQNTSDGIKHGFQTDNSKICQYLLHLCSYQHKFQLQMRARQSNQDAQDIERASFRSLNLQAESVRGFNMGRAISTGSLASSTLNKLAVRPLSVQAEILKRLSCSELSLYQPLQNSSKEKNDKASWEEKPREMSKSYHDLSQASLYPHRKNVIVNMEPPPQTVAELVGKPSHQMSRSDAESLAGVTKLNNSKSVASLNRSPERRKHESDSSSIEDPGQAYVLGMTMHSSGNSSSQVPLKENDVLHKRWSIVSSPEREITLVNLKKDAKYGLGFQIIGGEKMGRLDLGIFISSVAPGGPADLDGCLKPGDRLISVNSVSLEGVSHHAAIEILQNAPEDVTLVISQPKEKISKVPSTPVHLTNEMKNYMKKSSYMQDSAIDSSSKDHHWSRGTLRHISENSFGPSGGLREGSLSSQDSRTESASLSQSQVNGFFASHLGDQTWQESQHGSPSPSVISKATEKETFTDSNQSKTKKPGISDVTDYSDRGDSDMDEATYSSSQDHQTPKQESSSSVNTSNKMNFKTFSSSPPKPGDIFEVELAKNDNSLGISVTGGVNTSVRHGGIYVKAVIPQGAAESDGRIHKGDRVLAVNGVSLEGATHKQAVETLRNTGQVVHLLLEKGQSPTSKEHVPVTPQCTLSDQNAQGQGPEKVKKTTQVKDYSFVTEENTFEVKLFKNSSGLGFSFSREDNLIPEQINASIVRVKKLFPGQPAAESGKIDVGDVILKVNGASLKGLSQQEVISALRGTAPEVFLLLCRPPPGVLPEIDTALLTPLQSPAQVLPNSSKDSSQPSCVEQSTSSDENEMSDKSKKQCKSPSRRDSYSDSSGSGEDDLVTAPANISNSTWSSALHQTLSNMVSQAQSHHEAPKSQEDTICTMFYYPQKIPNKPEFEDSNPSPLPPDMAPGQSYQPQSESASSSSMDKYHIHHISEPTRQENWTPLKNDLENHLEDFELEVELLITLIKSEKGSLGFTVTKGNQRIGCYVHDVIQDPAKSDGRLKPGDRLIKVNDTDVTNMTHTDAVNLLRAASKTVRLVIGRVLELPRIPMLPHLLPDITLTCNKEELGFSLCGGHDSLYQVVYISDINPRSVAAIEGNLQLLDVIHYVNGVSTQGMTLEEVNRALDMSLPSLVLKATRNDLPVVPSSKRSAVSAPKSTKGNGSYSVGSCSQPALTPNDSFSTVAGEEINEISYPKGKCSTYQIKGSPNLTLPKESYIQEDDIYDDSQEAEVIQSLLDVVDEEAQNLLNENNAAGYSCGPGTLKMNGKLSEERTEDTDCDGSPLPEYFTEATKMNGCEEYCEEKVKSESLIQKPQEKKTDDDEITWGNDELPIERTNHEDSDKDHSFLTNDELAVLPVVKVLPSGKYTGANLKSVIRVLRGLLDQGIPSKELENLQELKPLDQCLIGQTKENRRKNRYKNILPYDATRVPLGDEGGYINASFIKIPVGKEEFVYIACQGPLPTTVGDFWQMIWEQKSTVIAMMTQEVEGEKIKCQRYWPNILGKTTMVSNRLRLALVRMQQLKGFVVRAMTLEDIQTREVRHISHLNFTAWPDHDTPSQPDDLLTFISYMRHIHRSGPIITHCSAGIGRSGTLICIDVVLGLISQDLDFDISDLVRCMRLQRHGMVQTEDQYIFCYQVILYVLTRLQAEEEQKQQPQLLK

For assay [8], the target named is human Phosphatase and Tensin Homolog (PTEN), PTEN (gene 5728) (UniProt P60484). The experiment in a line: NVS_ENZ_hPTEN: NovaScreen (NVS) Enzymatic Assay for human Phosphatase and Tensin Homolog (PTEN) (AID 2283203). The gist of the method:
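Cell-free recombinant human PTEN with fluorescent substrate; product separated by electrophoretic mobility shift and read by fluorescence 1 h after dosing. Primary screen in duplicate at 25 uM, actives followed in concentration series versus DMSO.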

Assay [9] has as its target human Protein Tyrosine Phosphatase Non-receptor Type 1 (PTPN1), PTPN1 (gene 5770) (UniProt P18031). The experiment in a line: NVS_ENZ_hPTPN1: NovaScreen (NVS) Enzymatic Assay for human Protein Tyrosine Phosphatase Non-receptor Type 1 (PTPN1) (AID 2283201). The gist of the method:
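Cell-free fluorogenic-substrate activity assay on recombinant enzyme, read 1.33 h after dosing by fluorescence and electrophoretic mobility shift; loss of signal vs DMSO baseline. Primary screen in duplicate at 25 uM, hits then run in concentration-response up to 50 uM.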

Chain of PPP2CA (gene 5515) (P67775 whole entry, looked up): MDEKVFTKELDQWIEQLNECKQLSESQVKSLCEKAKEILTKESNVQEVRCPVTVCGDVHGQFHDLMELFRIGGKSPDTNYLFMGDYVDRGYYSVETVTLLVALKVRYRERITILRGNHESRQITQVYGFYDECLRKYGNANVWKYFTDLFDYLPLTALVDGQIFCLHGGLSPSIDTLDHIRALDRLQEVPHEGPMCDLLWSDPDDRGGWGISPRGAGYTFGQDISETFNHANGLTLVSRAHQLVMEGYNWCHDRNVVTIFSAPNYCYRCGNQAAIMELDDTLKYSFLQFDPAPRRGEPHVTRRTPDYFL
Chain of Serine/threonine-protein phosphatase PP1-alpha catalytic subunit (Homo sapiens) (P62136 whole entry, looked up): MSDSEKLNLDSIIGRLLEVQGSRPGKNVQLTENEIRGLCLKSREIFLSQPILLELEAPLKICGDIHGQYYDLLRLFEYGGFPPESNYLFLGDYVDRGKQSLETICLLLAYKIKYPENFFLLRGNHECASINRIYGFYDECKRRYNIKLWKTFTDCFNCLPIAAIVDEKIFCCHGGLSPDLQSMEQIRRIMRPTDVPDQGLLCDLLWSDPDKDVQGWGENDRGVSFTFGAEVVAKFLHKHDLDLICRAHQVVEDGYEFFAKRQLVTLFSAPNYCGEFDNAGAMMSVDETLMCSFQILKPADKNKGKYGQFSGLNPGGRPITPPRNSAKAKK
Chain of human Phosphoinositide 3-kinase alpha (PI3Ka), PIK3CA (gene 5290) (P42336 whole entry, looked up): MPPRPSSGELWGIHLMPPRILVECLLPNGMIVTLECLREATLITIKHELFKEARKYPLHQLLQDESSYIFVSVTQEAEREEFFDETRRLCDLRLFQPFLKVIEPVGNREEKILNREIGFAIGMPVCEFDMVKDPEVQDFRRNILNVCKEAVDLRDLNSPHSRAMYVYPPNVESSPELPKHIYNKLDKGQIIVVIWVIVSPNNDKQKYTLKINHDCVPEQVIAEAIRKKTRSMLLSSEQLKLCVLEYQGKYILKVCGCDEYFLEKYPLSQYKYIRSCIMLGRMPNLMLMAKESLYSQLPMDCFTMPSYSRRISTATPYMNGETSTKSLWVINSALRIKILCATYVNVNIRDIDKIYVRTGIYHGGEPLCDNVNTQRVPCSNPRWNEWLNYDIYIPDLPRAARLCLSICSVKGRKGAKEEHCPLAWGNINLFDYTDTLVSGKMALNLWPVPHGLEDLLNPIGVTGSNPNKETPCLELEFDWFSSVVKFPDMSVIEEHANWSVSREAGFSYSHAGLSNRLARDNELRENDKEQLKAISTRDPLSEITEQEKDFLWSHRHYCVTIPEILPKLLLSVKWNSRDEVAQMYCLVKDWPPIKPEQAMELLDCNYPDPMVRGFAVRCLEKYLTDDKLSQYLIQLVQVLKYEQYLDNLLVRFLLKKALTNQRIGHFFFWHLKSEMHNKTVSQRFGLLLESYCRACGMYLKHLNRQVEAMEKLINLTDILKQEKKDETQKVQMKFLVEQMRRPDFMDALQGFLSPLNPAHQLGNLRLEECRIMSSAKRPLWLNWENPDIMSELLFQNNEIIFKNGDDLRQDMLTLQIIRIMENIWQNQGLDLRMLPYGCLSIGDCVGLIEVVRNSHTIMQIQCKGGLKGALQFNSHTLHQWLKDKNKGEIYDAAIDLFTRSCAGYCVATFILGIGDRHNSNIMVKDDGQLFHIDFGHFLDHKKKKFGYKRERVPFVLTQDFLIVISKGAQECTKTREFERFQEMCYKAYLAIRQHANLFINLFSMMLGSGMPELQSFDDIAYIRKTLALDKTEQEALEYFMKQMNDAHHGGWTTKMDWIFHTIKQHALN

As to `CCCCNC(=O)OCC#CI`, the outcome in [1] was inactive.

With `N#Cc1nn(-c2c(Cl)cc(C(F)(F)F)cc2Cl)c(N)c1S(=O)C(F)(F)F` (stereo unspecified), in [2], the result was inactive.

Take `CCOP(=S)(OCC)SCn1c(=O)oc2cc(Cl)ccc21`: in assay [3], the molecule was classed as inactive.

In the case of `O=C(Nc1ccccc1)Nc1ccnc(Cl)c1`, the concentration at half-maximal activity (AC50) in assay [3] is 10 µM (active).

Take `CCCCOC(=O)c1ccccc1C(=O)OCCCC`: the molecule was called inactive in assay [4].

For the molecule `COC(=O)c1ccccc1C(=O)OC`, in [2], the result was inactive.

Consider `CNC(=S)S`, for which the molecule was classed as inactive in assay [4] and in assay [5].

For `COc1nc(C)nc(NC(=O)NS(=O)(=O)c2ccccc2CCC(F)(F)F)n1`, the concentration at half-maximal activity (AC50) in assay [3] is 25 µM (active). Moreover, the result in assay [2] was inactive.

In the case of `COc1cnc(OC)n2nc(NS(=O)(=O)c3c(OCC(F)F)cccc3C(F)(F)F)nc12`, the molecule was classed as inactive (in assay [6]; in the assay with PPP2CA (gene 5515)).

For `CO/C=C(/C(=O)OC)c1ccccc1Oc1cc(Oc2ccccc2C#N)ncn1`, in [2], the molecule was classed as inactive. The AC50 in [7] was 0.113 µM (active).

As to `C#CCOS(=O)OC1CCCCC1Oc1ccc(C(C)(C)C)cc1` (stereo unspecified), the molecule was called inactive in assay [8].

Consider `Cc1cc(Cl)ccc1OCC(=O)O`, for which, in assay [1], the result was inactive.

On to `CCCN(CCC)c1c([N+](=O)[O-])cc(S(N)(=O)=O)cc1[N+](=O)[O-]`, for which the result (in [3]; in assay [6]; in assay [2]; with PPP2CA (gene 5515); in assay [1]; in assay [9]) was inactive. Also, the outcome in assay [4] and in [7] was inactive.

As to `CC1COC(Cn2cncn2)(c2ccc(Oc3ccc(Cl)cc3)cc2Cl)O1` (stereo unspecified), the molecule was called inactive in assay [3].

As to `CN(C)C(=S)SSC(=S)N(C)C`, the molecule was classed as inactive in [2].

For `CCOC(=O)CC(SP(=S)(OC)OC)C(=O)OCC` (stereo unspecified), the result (with PPP2CA (gene 5515); in assay [1]) was inactive.

With `CC1=C(C(=O)Nc2ccccc2)SCCO1`, the molecule was called inactive in assay [2].

Consider `COP(=S)(OC)Oc1nc(Cl)c(Cl)cc1Cl`, for which the result in [9] was inactive.

Turning to `CS/C(C)=N/OC(=O)N(C)SN(C)C(=O)O/N=C(\C)SC`, the result in [2] was inactive.
